Each structure is given as a SMILES string. Values joined by “and” are separate entries in the source; they are usually repeats but may differ in a detail not shown here. Equal entries are not always repeated. Active and inactive are the calls of the source. Unless noted, how the calls were made is not given here.

Assay [1] can be described thus: glutamate transport activators, MN-1 cells, MN-1 cell line (AID 1612).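 Further: tested at 1 µM final; 0% = mean of DMSO vehicle wells on each plate; positive means more glutamate uptake than control and negative means less.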 As to conditions: MN-1 motor neuron cells, stronger effect = higher value.
The nature of assay [2]: 75Q-TubH aggregate inhibition, S. cerevisiae, yeast (AID 1616). As to conditions: S. cerevisiae 75Q-TubH polyglutamine aggregation suppression; stronger effect = higher value.
Assay [3] in a line: compounds altering viability of human ES cells (AID 493140).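 Further: cells exposed to compounds for four days before counting.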 As to conditions: human embryonic stem cell survival screen; stronger effect = higher value.
Assay [4] is described as follows: P. berghei load reduction in hepatocytes – cell-based, HepG2, luciferase luminescence, HepG2 viability, primary screen (AID 624349; in the data active means parasite load remaining mostly below about 12%, no sharp cut-off; inactive means mostly above about 10%;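 further: 100% = mean of DMSO negative control wells on the same plate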). As to conditions: P. berghei liver stage in HepG2, luciferase luminescence, concentration not given here; parasite load remaining: stronger effect = lower value; viability: measured here: HepG2 viability without parasites.
Assay [5] concerns Hepatitis C virus NS3 helicase. As to the kind of experiment: blockers of NS3h binding to ssDNA – biochemical, fluorescence polarization, LOPAC1280 library, primary screen (AID 687035; in the data active means inhibition above about 37%). As to conditions: Purified HCV NS3 helicase, Cy5-dT15 ssDNA binding fluorescence polarization; stronger effect = higher value; concentration not given here.
The nature of assay [6]: compounds altering Cy5-DNA-NS3h complex signal – biochemical, LOPAC1280, artefact control for HCV NS3 helicase inhibitor project (AID 687037). As to conditions: Cy5-DNA-NS3h complex fluorescence interference counterscreen. (In general: A counterscreen serves to expose hits that act by an unwanted route or on another target.)
A short description of assay [7]: Wnt pathway potentiators raising nuclear beta-catenin – imaging, WNT3A-conditioned medium, mouse C2C12, NPC library, primary screen (AID 1117326; in the data active means nuclear beta-catenin stimulation mostly above about 4.2%, no sharp cut-off; inactive means mostly below about 10%). As to conditions: stronger effect = higher value.
Assay [8] is described as follows: compounds altering circadian rhythm period length – cell-based, LOPAC library, luminescence reporter (AID 2774).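 Further: values are relative to mean of DMSO wells on each plate.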 As to conditions: circadian reporter cells, at 7 µM, actives lie on both sides.
Assay [9] is described as follows: antimalarial activity against Dd2 strain (AID 2302;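 active means growth inhibition above 50% at the single 2 µM test dose, taken to imply half-maximal potency below 2 µM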;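 further: 0% = DMSO untreated growth and 100% = chloroquine plus artemisinin killed control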). As to conditions: P. falciparum Dd2 in RBCs, LDH growth readout, 72 h; at 2 µM; stronger effect = higher value.
The nature of assay [10]: human hepatoma cell viability loss – ATP luminescence, cytotoxicity control for P. falciparum antimalarial project, primary screen (AID 2303;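 active means inhibition above 50%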;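 further: 0% = DMSO wells and 100% = digitonin-killed cells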). As to conditions: HepG2 viability, 24-48 h, at 10 µM, stronger effect = higher value.
Assay [11] concerns the target L-lactate dehydrogenase (Plasmodium falciparum (isolate CDC / Honduras)) (UniProt Q27743). As to the kind of experiment: PfLDH activity inhibition – cell lysate, 3D7 strain, counter-screen for P. falciparum growth inhibition project (AID 2304).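 Further: 0% = vehicle and 100% = reference inhibitor.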 As to conditions: P. falciparum 3D7 crude extract, LDH APAD/NBT absorbance; at 2 µM; stronger effect = higher value.
Assay [12] can be described thus: inhibition of 3D7 malaria parasite growth – strain 3D7 (AID 2306).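 Further: 0% = DMSO wells and 100% = chloroquine plus artemisinin control wells.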 As to conditions: P. falciparum 3D7 erythrocytic growth, LDH absorbance, 72 h; at 2 µM; stronger effect = higher value.

Chain of L-lactate dehydrogenase (Plasmodium falciparum (isolate CDC / Honduras)) (Q27743 whole entry, looked up): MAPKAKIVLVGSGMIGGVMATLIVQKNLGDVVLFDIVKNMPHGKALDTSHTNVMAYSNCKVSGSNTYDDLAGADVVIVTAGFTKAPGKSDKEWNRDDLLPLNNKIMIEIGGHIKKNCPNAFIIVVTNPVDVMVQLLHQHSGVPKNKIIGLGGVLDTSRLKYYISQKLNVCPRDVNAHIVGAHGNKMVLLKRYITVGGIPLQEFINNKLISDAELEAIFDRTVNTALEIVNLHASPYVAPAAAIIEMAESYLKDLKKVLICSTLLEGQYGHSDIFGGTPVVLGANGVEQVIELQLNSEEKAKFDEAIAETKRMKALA

As usually defined, the viability is a read-out of living cells in per cent, often relative to untreated cells. The term inhibition denotes the relative decrease from the control value, in per cent. Regarding `CCN(CC)C(C)CN1c2ccccc2Sc2ccccc21` (stereo not drawn), the glutamate uptake change in [1] is 47.6%. In assay [2], the aggregation suppression score worked out at 1.19. Further, in assay [3], the survival is 4.08 (inactive). In addition, in assay [4], the parasite load remaining is 77.1% (inactive) and 61.6% (inactive) and 39% (inactive); the viability was 89.3% and 65.2% and 91.5%. Further, the inhibition in [5] is -1% (inactive). The fluorescence ratio (interference) in assay [6] is 1 (inactive). In addition, in assay [7] (at 10 µM), the nuclear beta-catenin stimulation is 3.4% (inactive). Besides, the nuclear beta-catenin stimulation in assay [7] (stimulation, at 2 µM) came to 0.5%.
As for `CCCCCCc1ccc(O)cc1O`, the glutamate uptake change in assay [1] stood at 15.5%. Also, in [2], the aggregation suppression score is -0.0012. Also, in [4], the parasite load remaining is 87.3% (inactive) and 55.4% (inactive); the viability is 71.9% and 91.6%. For the same compound, the nuclear beta-catenin stimulation in assay [7] (at 10 µM) is 7.5% (inactive). Besides, in assay [7] (stimulation, at 2 µM), the nuclear beta-catenin stimulation stood at 2.1%.
Regarding `CC[N+](C)(C)Cc1ccccc1Br`, the period change in assay [8] was 0.095 h (inactive). Besides, the survival in assay [3] was 6.92 (inactive). In assay [4], the parasite load remaining is 80.1% (inactive) and the viability was 101%. The nuclear beta-catenin stimulation in [7] (at 10 µM) is -0.9% (inactive). For the same compound, in assay [7] (stimulation, at 2 µM), the nuclear beta-catenin stimulation came to 0.3%.
Take `CCCCc1ccc2nc(NC(=O)OC)[nH]c2c1`: the growth inhibition in assay [9] is 1% (inactive); in [12] it was 98% (active). The inhibition in assay [10] was 26% (inactive); in [11] it was -3% (inactive). For the same compound, in [3], the survival is 1 (inactive). The parasite load remaining in assay [4] is 83.6% (inactive). In addition, the viability in assay [4] amounted to 85.5%. Besides, the nuclear beta-catenin stimulation in [7] (at 10 µM) was 81.2% (active); in [7] (stimulation, at 2 µM), 61.1%.
`CCCCCCCC/C=C\CCCCCCCC(=O)NCc1ccc(O)c(OC)c1`: the values for the growth inhibition in assay [9] and in assay [12] were 93% (active) and 96% (active), respectively. Further, the inhibition is -7% (inactive) in assay [10], -7% (inactive) in [11] and -4% (inactive) in assay [5]. Besides, the fluorescence ratio (interference) in assay [6] was 1 (inactive). Moreover, the nuclear beta-catenin stimulation is 0% (inactive) in [7] (at 10 µM) and -1.2% in assay [7] (stimulation, at 2 µM).
With `O=C(OCc1ccccc1)c1ccccc1`, in assay [1], the glutamate uptake change turned out to be 36%. This compound gave an aggregation suppression score in [2] of 0.363. In addition, in assay [4], the parasite load remaining is 82.1% (inactive) and 33.8% (inactive); the viability was 68.9% and 89.1%. The nuclear beta-catenin stimulation in [7] (at 10 µM) was 0.4% (inactive). For the same compound, the nuclear beta-catenin stimulation in assay [7] (stimulation, at 2 µM) worked out at 2.2%.
For the compound `CN1CCC(=C2c3ccccc3Sc3ccccc32)CC1`, the glutamate uptake change in [1] came to 7.96%. The aggregation suppression score in assay [2] is 1.3. In addition, the survival in assay [3] was 12.3 (inactive). Also, in assay [4], the parasite load remaining was 16.9% (inactive) and 99.5% (inactive) and 91.2% (inactive); the viability is 43.6% and 70.3% and 91.9%. The nuclear beta-catenin stimulation in [7] (at 10 µM) was -0.1% (inactive). In addition, in assay [7] (stimulation, at 2 µM), the nuclear beta-catenin stimulation amounted to 1.3%.
In the case of `COc1cc2c(cc1OC)-c1cc(=Nc3c(C)cc(C)cc3C)n(C)c(=O)n1CC2`, the growth inhibition is 29% (inactive) in assay [9] and 92% (active) in assay [12]. Further, the inhibition was 14% (inactive) in assay [10], 0% (inactive) in [11] and 1% (inactive) in assay [5]. In assay [8], the period change is 0.41 h (inactive). The parasite load remaining in [4] is 22.9% (inactive). The viability in assay [4] turned out to be 56.5%. Besides, the fluorescence ratio (interference) in assay [6] is 0.9 (inactive). Also, the nuclear beta-catenin stimulation was 1.1% (inactive) in assay [7] (at 10 µM) and -0.6% in [7] (stimulation, at 2 µM).
In the case of `CCOc1ccc2nc3cc(N)ccc3c(N)c2c1`, the results for the growth inhibition in assay [9] and in assay [12] were 70% (active) and 98% (active), respectively. Further, the inhibition in [10] was 8% (inactive); in assay [11], 0% (inactive). In addition, the nuclear beta-catenin stimulation was 9.5% (inactive) in assay [7] (at 10 µM) and 0.7% in [7] (stimulation, at 2 µM).
Regarding `COc1cc(C(=O)OCCCN2CCCN(CCCOC(=O)c3cc(OC)c(OC)c(OC)c3)CC2)cc(OC)c1OC`, the period change in assay [8] was -0.025 h (inactive). In assay [3], the survival is 9.25 (inactive). Moreover, in assay [4], the parasite load remaining was 44% (inactive) and 120% (inactive) and 14% (inactive); the viability is 47.9% and 91.2% and 76.5%. For the same compound, the inhibition in assay [5] is -3% (inactive). In addition, in assay [6], the fluorescence ratio (interference) was 1 (inactive). Further, the nuclear beta-catenin stimulation in assay [7] (at 10 µM) was 1.3% (inactive). For the same compound, the nuclear beta-catenin stimulation in assay [7] (stimulation, at 2 µM) stood at 1.7%.
For `Cc1ccc(C(=O)Nc2ccc(S(=O)(=O)O)c3cc(S(=O)(=O)O)cc(S(=O)(=O)O)c23)cc1NC(=O)c1cccc(NC(=O)Nc2cccc(C(=O)Nc3cc(C(=O)Nc4ccc(S(=O)(=O)O)c5cc(S(=O)(=O)O)cc(S(=O)(=O)O)c45)ccc3C)c2)c1`, the period change in [8] is 0.03 h (inactive). In assay [4], the parasite load remaining is 42.8% (inactive) and 57% (inactive); the viability is 89.5% and 106%. For the same compound, in [5], the inhibition was 96% (active). Besides, the fluorescence ratio (interference) in [6] was 1 (inactive). Further, the nuclear beta-catenin stimulation in assay [7] (at 10 µM) was -3.6% (inactive). For the same compound, the nuclear beta-catenin stimulation in assay [7] (stimulation, at 2 µM) is -0.5%.

Source of the values: PubChem BioAssay.
